Hit rate of the full screen: of about 16,000 compounds, about 5,800 (36%) were called active. Not shown: some 23% with an inconclusive outcome. Some of the results follow. A number with no mark means an inactive call. The call rests on the fitted dose curve; in most records, active means well fitted curve in the direction sought with a large enough effect; inconclusive means small, poorly fitted or top-dose-only effect, or effect the other way; inactive means no such curve, though single readings can be large or run the other way.
target: Cytochrome P450 2C19 (Homo sapiens) (UniProt P33261); assay: Cytochrome panel assay with activity outcomes; details: recombinant CYP, pro-luciferin dealkylation, luminescence, p450-cyp2c19; series mostly up to 57.1 µM; activity, negative = inhibition: at the top concentration
On the % scale 0 is the no-effect control and ±100 the full control effect.

Chain of Cytochrome P450 2C19 (Homo sapiens) (P33261 whole entry, looked up): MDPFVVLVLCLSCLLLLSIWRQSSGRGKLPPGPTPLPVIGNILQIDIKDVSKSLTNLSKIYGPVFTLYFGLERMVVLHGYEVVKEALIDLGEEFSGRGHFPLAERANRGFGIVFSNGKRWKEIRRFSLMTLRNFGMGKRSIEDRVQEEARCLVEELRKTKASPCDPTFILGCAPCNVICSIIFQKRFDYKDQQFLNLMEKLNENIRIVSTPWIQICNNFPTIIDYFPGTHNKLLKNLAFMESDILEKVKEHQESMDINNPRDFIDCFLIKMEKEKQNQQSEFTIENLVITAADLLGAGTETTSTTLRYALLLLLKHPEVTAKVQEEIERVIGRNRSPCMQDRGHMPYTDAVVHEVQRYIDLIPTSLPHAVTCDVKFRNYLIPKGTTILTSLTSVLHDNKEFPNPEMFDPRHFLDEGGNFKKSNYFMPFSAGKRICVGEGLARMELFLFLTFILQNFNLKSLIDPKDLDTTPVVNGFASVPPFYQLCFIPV

| Structure (SMILES) | AC50 | activity, negative = inhibition |
| --- | --- | --- |
| Cc1ccc(S(=O)(=O)c2cc3ccccc3oc2=Nc2ccc3c(c2)OCO3)cc1 | 4.47 µM (active) |  |
| COc1ccc([C@@H](Nc2ncccn2)c2cc3c(cc2O)OCO3)cc1 | 0.316 µM (active) |  |
| Cc1ccc(NC(=O)CN2C(=O)N/C(=C/c3ccc(C)o3)C2=O)cc1 |  | -3.63% |
| Cc1cc(=O)c2ccccc2[nH]1 |  | -24.5% |
| Cc1ccc(C(=O)N/N=C/c2cc(C)n(-c3ccc(Br)cc3)c2C)cc1[N+](=O)[O-] |  | -28.2% |
| Cc1cc2[nH]c(=O)c3ccccc3n2n1 |  | -22.9% |
| COc1ccccc1-c1nccc(NCc2cccnc2)n1 | 3.98 µM (active) |  |
| COc1ccc2[nH]cc(CCNc3ncnc4ccc(-c5ccc6c(c5)OCO6)cc34)c2c1 | 1.58 µM (active) |  |
| C#CCCCO/N=C1/C[C@@H](O)[C@@H](O)[C@@H]2[C@@H]3C(=O)N(CC)C(=O)[C@H]3CC[C@@H]12 |  | -28.6% [at 11.4 µM] |
| C[C@@H](CSC(=N)N)C(N)=O |  | 27.2% [at 11.4 µM] |
| FC(F)(F)c1nc2ccccc2nc1N/N=C/c1ccc(Cl)cc1 | 3.55 µM (active) |  |
| COc1cc(NC(=S)NC(=O)c2c(OC)cccc2OC)ccc1NC(=O)c1cccs1 | 2 µM (active) |  |
| CC(=O)N1c2c(cc(Br)cc2S(=O)(=O)NCC2COc3ccccc3O2)CC1C (stereo not drawn) | 3.16 µM (active) |  |
| Clc1ccccc1-c1ccc2ncnc(NC3CCNCC3)c2c1 | 3.98 µM (active) |  |
| COc1ccccc1CNc1ncncc1-c1ccccc1C(F)(F)F | 1.58 µM (active) |  |
| Clc1ccc(-c2ccnc(Oc3cc(Cl)ccc3Cl)n2)cc1 | 0.316 µM (active) |  |
| CCOC(=O)c1ccccc1N/C=C1\CCCCC1=O | 22.4 µM (active) |  |
| COc1ccccc1C(=O)NC(=S)N1CCCc2ccccc21 | 2 µM (active) |  |
| Cc1c(C(=O)O)oc2ccc(S(=O)(=O)NCc3ccc4c(c3)OCO4)cc12 |  | -49.5% |
| Nc1ccn([C@@H]2CC[C@H](CO)O2)c(=O)n1 |  | 5.48% [at 25.6 µM] |
| COc1ccc2[nH]cc(CCNc3ncncc3-c3ccc(C(=O)N(C)C)cc3)c2c1 | 10 µM (active) |  |
| CN1CCN(c2ncc3nc(-c4cn(C)c5ccccc45)c(=O)n(CCc4ccccc4)c3n2)CC1 |  | 31.9% |
| CNc1ncnc2ccc(-c3ccccc3C#N)cc12 |  | -33.6% |
| COc1ccc(/C=N/n2cnc3c([nH]c4ccc(Br)cc43)c2=O)cc1CN1CCOCC1 | 3.55 µM (active) |  |

| Structure (SMILES) | AC50 | activity, negative = inhibition |
| --- | --- | --- |
| COC(=O)N1CCC[C@@]2(CCN(C(=O)Nc3cccc(F)c3)C2)C1 |  | -41.5% |
| COCCn1c(=O)c(-c2ccccc2)nc2cnc(Oc3ccccc3)nc21 | inactive |  |
| CC(C)N=c1scc(-c2ccco2)n1/N=C/c1ccc(O)c(O)c1 | 7.94 µM (active) |  |
| O=c1c(-c2ccc(F)cc2)nc2cncnc2n1-c1ccccc1 |  | -41.3% |
| Cc1cc(C2(c3cc(C)c(O)c(C(=O)O)c3)OS(=O)(=O)c3ccccc32)cc(C(=O)O)c1O |  | 12.7% [at 11.4 µM] |
| O=Nc1c(O)n(Cc2ccc(Cl)c(Cl)c2)c2ccccc12 | 0.891 µM (active) |  |
| Cc1c(N2C(=O)/C(=C3/C(=O)N(C)c4ccccc43)SC2=S)c(=O)n(-c2ccccc2)n1C | 2.82 µM (active) |  |
| O=C1CC(=Nc2ccccc2)NN1c1ccccc1 | 5.62 µM (active) |  |
| O=C(COc1ccc(Cl)cc1)NCCC1=CCCCC1 | 3.98 µM (active) |  |
| CCN(CC(=O)NCc1cccs1)S(=O)(=O)c1ccc(C(C)C)cc1 | 5.62 µM (active) |  |
| CCn1c(CC(C)C)n[nH]c1=S |  | 16% |
| C[C@@H]1c2ccccc2CN1CC1=NCCN1 |  | -9.19% |
| Cc1nc2cnc(N(C)C)nc2n(CCC#N)c1=O |  | 16.4% |
| O=C(O)c1c[nH]c2cc(OCc3ccccc3)ccc2c1=O |  | 0.142% [at 11.4 µM] |
| COc1ccccc1CNS(=O)(=O)c1ccc2[nH]cc(C(=O)O)c(=O)c2c1 |  | -6.93% |
| CCCC(=O)Nc1cccc(Oc2nc(C)cc(C)c2C#N)c1 | 17.8 µM (active) |  |
| CSC1(SC2=NCCN2)SC2(NCCN2)S1 | 1.58 µM (active) |  |
| NC(=O)C[C@H](N)C(N)=O |  | -4.71% [at 11.4 µM] |
| O=C1C(Cc2ccccc2)C(c2ccccc2)N1c1ccccc1 (stereo not drawn) | 1.26 µM (active) |  |
| c1cn(-c2ccnc(-c3ccc4c(c3)OCO4)n2)cn1 | 10 µM (active) |  |
| CC(C)[C@@H]1[C@H]2CC[C@H](C2)[C@H]1N |  | -13.4% |
| N#CCCn1c(=O)c(-c2cccc(C#N)c2)nc2cnc(N3CCOCC3)nc21 |  | -0.444% |
| C[C@H](C(=O)O)c1cccc(Oc2ccccc2)c1 |  | 6.23% [at 25.6 µM] |
| CCC(=O)Nc1cc(-c2nn(C)c(=O)c3ccccc23)ccc1N1CCCCC1 | 15.8 µM (active) |  |
